Source: PubChem (National Center for Advancing Translational Sciences (NCATS))
Shown is part of a subset that was picked to be rich in hits.
KDM5B inhibitor – inhibitors of human KDM5B histone demethylase | Potency, µM (doses to about 57.7 µM), actives largely listed as inhibitors | KDM5B demethylase, FDH-coupled NADH fluorescence (FDH is formaldehyde dehydrogenase) | AID 1347165 | Q9UGL1 | hit rate 2.6% among 220,000; active means well fitted inhibition curve with a large enough effect; further: 0% is about no effect; nearly all actives have a fitted effect of over 70% in size
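Measured: NADH fluorescence change, 30 min, RT. System: KDM5BΔAP 200 nM final, H3K4me3 peptide, α-KG, Fe(II), ascorbate, NAD⁺ plus FDH, pH 7.5 HEPES. Compounds: titrated, 10 min pre-incubation with enzyme.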
* hit, by the source's call; i = inactive. Potency means the concentration at half of the fitted maximal effect.

SMILES	KDM5B inhibitor
CC(C)N1CCC(NC(=O)c2cn(Cc3ccccc3)c3ccccc23)CC1	i
CC1CN2CC(O)CC2CN1 (stereo unspecified)	i
Cc1ccccc1CC(=O)N1CCN(C(C)c2nc(C3CC3)no2)CC1 (stereo unspecified)	i
C1NC2CC3CC1CC(C3)C2	i
CCCC(=O)c1cn(Cc2ccc(C#N)cc2)c2ccccc12	i
COCCn1c(C)cc(C(=O)NC2CCc3nnc(C)n3CC2)c1C (stereo unspecified)	i
COCc1nnc2n1CCC(NC(=O)c1nn(C)c3ccccc13)CC2 (stereo unspecified)	28.2µM*
CC(C)NC(=O)C(C)Cl (stereo unspecified)	i
CC(=O)OC1CC2(O)[C@@H]3CCC4CC(OC5CC(O)C(OC6CC(O)C(OC7CC(O)C(O)C(C)O7)C(C)O6)C(C)O5)CCC4(C)[C@H]3CCC2(C)C1C1=CC(=O)OC1 (stereo partly specified)	i
c1ccc(CCNC2CCCCCCC2)cc1	i
Clc1ccc(C2NCc3ccccc3-n3cccc32)cc1 (stereo unspecified)	i
CSc1ccc(-c2ccc(=O)n3c2[C@@H]2C[C@@H](CN(S(C)(=O)=O)C2)C3)cc1	35.5µM*
CC(C(=O)c1c[nH]c2ccccc12)N(Cc1ccc(F)cc1)C1CC1 (stereo unspecified)	i
Cc1[nH]c2ccc(C34CC5CC(CC(C5)C3)C4)cc2c1CCN	i
Oc1ccc(C2N(O)C3CCCCC3N2O)cc1 (stereo unspecified)	i
